Bioassay records (PubChem)
The list is not random: actives were taken first. Their share in the collection is about 1.2%.
FadD28 FP inh – inhibitors of Mycobacterium tuberculosis FadD28 bisubstrate binding; inhibition, % at 12.5 µM; FadD28 bisubstrate probe binding, fluorescence polarization; 360,000 compounds, 0.22% hits; in the data active = inhibition above about 8.5%, passing the limit was not always enough
PriA SSB inh – blocks PriA binding to SSB C-terminal tail | AlphaScreen SSBct-PriA binding, biotinylated peptide | inhibition, % at 33 µM | 430,000 compounds, 0.6% hits | AID 1272365; in the data active = inhibition mostly above about 37%, no sharp cut-off; inactive = mostly below about 20%
PrP UTR inh – suppresses PrP 5' UTR mRNA reporter expression. cell-based PrP 5' UTR mRNA reporter, plate reader. inhibition, % (test concentration not listed). 340,000 compounds, 0.35% hits. AID 488862; in the data active = inhibition above about 52%
Mtb UGM inh – inhibitors of M. tuberculosis UDP-galactopyranose mutase; P9WIQ1; purified UGM, fluorescence polarization probe displacement; inhibition, % at 10 µM; 320,000 compounds, 0.06% hits; AID 504406; in the data active = inhibition above about 10%, passing the limit was not always enough
Target sequence (P9WIQ1 whole entry, looked up): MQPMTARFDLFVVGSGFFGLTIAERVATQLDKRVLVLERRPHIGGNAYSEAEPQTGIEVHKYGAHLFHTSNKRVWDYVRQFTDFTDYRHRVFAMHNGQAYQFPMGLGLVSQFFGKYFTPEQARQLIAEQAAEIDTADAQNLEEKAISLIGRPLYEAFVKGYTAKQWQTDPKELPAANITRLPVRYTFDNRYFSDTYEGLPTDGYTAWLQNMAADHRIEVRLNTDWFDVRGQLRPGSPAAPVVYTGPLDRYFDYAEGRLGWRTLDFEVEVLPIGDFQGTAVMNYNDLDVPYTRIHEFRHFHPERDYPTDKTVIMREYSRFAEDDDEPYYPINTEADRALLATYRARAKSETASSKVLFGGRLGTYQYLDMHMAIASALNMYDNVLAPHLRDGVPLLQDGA
Rv3671c protease – Rv3671c (M. tuberculosis) protease inhibition | inhibition, % at 5.96 µM | 320,000 compounds, 0.048% hits; in the data active = inhibition above about 38%;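 also: extracellular domain of Rv3671c used as enzyme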
PrPC surface inh – reduces human prion protein on the cell surface; P04156; cell surface PrPC, TR-FRET read-out; inhibition, % at 13.8 µM; 370,000 compounds, 0.43% hits; in the data active = inhibition above about 24%
PrPC TRFRET cf – confirmation of inhibitors of cell surface human prion protein; shares compounds with PrPC surface inh; cell surface PrPC level, TR-FRET; inhibition, % at 13.8 µM; 1,500 compounds, 65% hits; in the data active = inhibition above about 25%
LD9 cytotox – counter-screen for PrPc inhibitors: cytotoxicity in LD9 cells. shares compounds with PrPC surface inh. luminescence viability. inhibition, % at 13.8 µM. 1,500 compounds, 29% hits. AID 743201; in the data active = inhibition above about 9.5%
A number is an active result; n = inactive; u = inconclusive; x = not tested or not shown.

SMILES | FadD28 FP inh | PriA SSB inh | PrP UTR inh | Mtb UGM inh | Rv3671c protease | PrPC surface inh | PrPC TRFRET cf | LD9 cytotox
COc1cccc(-c2cc(-c3nc(-c4ccc(C(F)(F)F)cc4)no3)[nH]n2)c1 | x | n | x | x | x | x | x | x
CCOC(=O)c1sc(C)c2c1NC(C)(c1cccs1)NC2=O (centres undefined) | n | n | n | n | n | 35.7 | 33.7 | n
N#C/C(=N/Nc1ccc(OC(F)(F)F)cc1)C(N)=S | n | x | n | n | n | 26.1 | 38.4 | 27.6
N=C1C(c2ccccc2)=C(O)CN1c1ccccc1 | n | n | n | n | n | 28.9 | n | n
Cc1ccc(S(=O)(=O)N2CCOC23CCN(C(=O)c2ccc(Cl)cc2Cl)CC3)cc1 | n | n | n | n | n | 48.1 | 32.3 | n
COc1cc(NC(=O)C2CCN(S(=O)(=O)c3ccc(Cl)cc3)CC2)ccc1-n1cnnn1 | u | n | n | n | n | 27 | n | 15
COc1ccc(-c2cc(CNc3nc(NC(C)C)nc4cc(-c5ccccc5)sc34)on2)cc1 | n | x | x | x | x | 25.4 | 40.2 | n
CC1CCCN(C(=O)CSc2cnc3ccccc3n2)C1 (centres undefined) | n | n | n | n | n | 39 | 71 | n
COc1ccc(NC(=S)NC(NC(=O)c2cccc(Cl)c2)C(Cl)(Cl)Cl)c([N+](=O)[O-])c1 (centres undefined) | n | n | n | x | n | n | x | x
O=C(NNc1ccccc1)C(=O)NNS(=O)(=O)c1ccc(CCCl)cc1 | n | n | n | n | n | 26.8 | n | n
O=C1C(=O)N(CCN2CCOCC2)C(c2ccc(F)cc2)C1=C(O)c1ccc(S(=O)(=O)N2CCOCC2)cc1 (centres undefined) | x | n | x | x | x | x | x | x
O=C(c1cnccn1)N1CC(C(=O)N2CCN(c3ccc(C(F)(F)F)cn3)CC2)C1 | x | n | x | x | x | x | x | x
Cc1ccc(NC(=O)CN2C(=O)N/C(=C/c3ccco3)C2=O)cc1 | n | n | n | n | n | n | x | x
NS(=O)(=O)c1ccc(CCNC(=O)CSc2ncnc3ccccc23)cc1 | n | n | n | n | n | 27 | 45 | n
O=S(=O)(Nc1ccncc1)c1cc(Cl)c(Cl)cc1Cl | n | n | n | n | n | 43.4 | n | n
CCOc1ccc(-c2noc(Cn3c(=O)n(CCc4ccccc4)c(=O)c4ccccc43)n2)cc1 | x | n | x | x | x | x | x | x
Cc1ccccc1Cn1cc(NC(=O)c2cc(-c3cccs3)on2)cn1 | n | n | n | n | n | n | x | x
COc1cc(/C=N/NC(=O)c2ccc(CN(C)S(=O)(=O)c3ccc(C)cc3)cc2)ccc1O | n | x | n | n | n | 27.8 | n | n
COc1ccccc1NC(=S)NCc1ccc2c(c1)cc(C)n2C | n | 88 | n | n | n | 50 | n | n
O=C(c1ccc(CS(=O)(=O)c2ccc(Br)cc2)o1)N1CCOCC1 | n | n | n | n | n | n | x | x
COCCOc1ccc(C(=O)N[C@H]2CCN(c3ccccn3)C2)cc1 | x | n | x | x | x | x | x | x
COc1ccc(S(=O)(=O)N2CCCCC2)cc1NC(=O)CNc1ccccc1N1CCCC1=O | n | n | n | n | n | n | x | x
COc1cc(C(=O)N2CCNC(=O)[C@@H]2C)cc(OC)c1OC | x | n | x | x | x | x | x | x
c1cnc2c(Oc3ncnc4sc5c(c34)CCC5)cccc2c1 | x | n | x | x | x | x | x | x
CCOC(=O)c1oc2ccccc2c1NC(=O)c1cc(C)n(C)n1 | x | n | x | x | x | x | x | x
SMILES | FadD28 FP inh | PriA SSB inh | PrP UTR inh | Mtb UGM inh | Rv3671c protease | PrPC surface inh | PrPC TRFRET cf | LD9 cytotox
O=C(OCc1cc(-c2ccc3c(c2)OCCO3)on1)c1ccc(S(=O)(=O)N2CCOCC2)cc1 | x | n | x | x | x | x | x | x
CC(=O)c1cccc(S(=O)(=O)N2CC(S(=O)(=O)C3CCCCC3)C2)c1 | x | n | x | x | x | x | x | x
COc1ccc(-c2csc(NC(=O)CN3C(=O)C4CCCCC4C3=O)n2)cc1OC (centres undefined) | n | n | n | u | n | n | x | x
CCOCCn1c(=NC(=O)c2cc(C)nn2CC)sc2cc(NC(C)=O)ccc21 | x | n | x | x | x | x | x | x
O=C(Nc1nc2c(s1)CC[C@H]2C(=O)NCc1ccccn1)c1ccccc1 | x | n | x | x | x | x | x | x
CN(CC(=O)Nc1ccccc1C(F)(F)F)C(=O)c1cc(-c2cccs2)nn1-c1ccccc1 | n | n | n | n | n | 25 | 49 | n
Cc1c(CC(=O)O)c(=O)oc2c(C)c3occ(-c4ccccc4)c3cc12 | x | n | n | n | n | 28 | n | n
Cc1nn(Cc2ccc(Cl)c(Cl)c2)c(C)c1NC(=O)c1cc(CC(C)C)on1 | n | n | n | n | n | 48.8 | 51.0 | n
CC(=O)c1ccc(C(=O)N(CCCN(C)C)c2nc3cc(C)cc(C)c3s2)cc1 | x | n | x | x | x | x | x | x
Cc1cc(NC(=O)CSc2nc(C3CCCCC3)nc3ccccc23)no1 | n | n | n | n | n | n | x | x
Cc1ccc(Nc2nc(NCc3ccco3)c3ccccc3n2)cc1 | n | n | n | n | n | 35 | 43 | 24
COCCN(CCOC)C(=O)CC(=O)N(CCOC)CCOC | n | n | n | n | n | 27.5 | n | n
O=C(NCc1ccccc1)NC1CCC(Oc2ncccn2)CC1 (centres undefined) | x | n | x | x | x | x | x | x
CN(C)CCN(C(=O)c1cc2cc([N+](=O)[O-])ccc2s1)c1nc2cc3c(cc2s1)OCCO3 | x | n | x | x | x | x | x | x
COc1cc(NC(=S)NC(C)(C)C)c(OC)cc1Cl | n | n | n | n | n | 25 | n | n
